This is a sample that favours compounds with a hit; in the whole collection about 0.97% have one here.
A1 inh: inhibitors of the anti-apoptotic protein A1, read as caspase activation; 0.066% of 330,000 active; AID 2462; caspase activation, % (no concentration beside the values); MEF A1-2A-BIM cells, Caspase-Glo 3/7 luminescence, 3 h; percent of clofoctol response, vehicle zero;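 active = over half of replicate activation scores above 10%, or exactly half above 10 with the replicate mean above 10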
NOD2-RIPK2 inh: inhibitors of human NOD2-RIPK2 interaction; O43353; CHO BLA complementation NOD2-RIPK2, CCF4 ratio; inhibition, % at 4.98 µM; 0.38% of 360,000 active; AID 624267; in the data active = inhibition above about 21%;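 also: 0% = vehicle only and 100% = reference blocker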
NTR1 ag: activates human neurotensin receptor 1. P30989. NTR1-U2OS beta-arrestin-GFP spot imaging, agonist mode. activation, % at 20 µM. 0.17% of 330,000 active;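 active = activation at or above 40% of the spot to cytoplasm intensity ratio, with at least 20 cells analyzed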;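 also: 0% = DMSO without peptide and 100% = 100 nM NTR1 peptide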
TLR4-MyD88 BLA: blocks binding of human TLR4 to MyD88; HeLa CL3-4 TLR4/MyD88 BLA complementation, FRET ratio; inhibition, % at 8.4 µM; 0.18% of 200,000 active; AID 861; in the data active = inhibition above about 25%;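 also: 0% = vehicle and 100% = reference inhibitor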
TLR9-MyD88 inh: TLR9-MyD88 interaction inhibition; AID 504734; 0.21% of 340,000 active; inhibition, % at 4.98 µM; CHO BLA complementation TLR9-MyD88, CCF4 FRET ratio; Q9NR96+Q99836;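 active = inhibition above the mean over all tested compounds plus 3 SD, cut at about 21% in these data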;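 also: 0% = DMSO only wells and 100% = clavulanate BLA inhibitor control wells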
Target sequence (Q99836 whole entry, looked up): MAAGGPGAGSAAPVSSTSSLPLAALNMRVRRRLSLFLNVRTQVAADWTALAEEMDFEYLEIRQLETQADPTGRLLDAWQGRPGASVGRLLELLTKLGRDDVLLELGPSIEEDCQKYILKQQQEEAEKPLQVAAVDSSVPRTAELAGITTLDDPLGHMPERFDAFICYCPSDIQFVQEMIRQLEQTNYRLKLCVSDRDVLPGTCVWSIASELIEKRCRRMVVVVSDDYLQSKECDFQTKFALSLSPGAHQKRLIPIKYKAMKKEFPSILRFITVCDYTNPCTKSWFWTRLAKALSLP
Target sequence (Q9NR96 whole entry, looked up): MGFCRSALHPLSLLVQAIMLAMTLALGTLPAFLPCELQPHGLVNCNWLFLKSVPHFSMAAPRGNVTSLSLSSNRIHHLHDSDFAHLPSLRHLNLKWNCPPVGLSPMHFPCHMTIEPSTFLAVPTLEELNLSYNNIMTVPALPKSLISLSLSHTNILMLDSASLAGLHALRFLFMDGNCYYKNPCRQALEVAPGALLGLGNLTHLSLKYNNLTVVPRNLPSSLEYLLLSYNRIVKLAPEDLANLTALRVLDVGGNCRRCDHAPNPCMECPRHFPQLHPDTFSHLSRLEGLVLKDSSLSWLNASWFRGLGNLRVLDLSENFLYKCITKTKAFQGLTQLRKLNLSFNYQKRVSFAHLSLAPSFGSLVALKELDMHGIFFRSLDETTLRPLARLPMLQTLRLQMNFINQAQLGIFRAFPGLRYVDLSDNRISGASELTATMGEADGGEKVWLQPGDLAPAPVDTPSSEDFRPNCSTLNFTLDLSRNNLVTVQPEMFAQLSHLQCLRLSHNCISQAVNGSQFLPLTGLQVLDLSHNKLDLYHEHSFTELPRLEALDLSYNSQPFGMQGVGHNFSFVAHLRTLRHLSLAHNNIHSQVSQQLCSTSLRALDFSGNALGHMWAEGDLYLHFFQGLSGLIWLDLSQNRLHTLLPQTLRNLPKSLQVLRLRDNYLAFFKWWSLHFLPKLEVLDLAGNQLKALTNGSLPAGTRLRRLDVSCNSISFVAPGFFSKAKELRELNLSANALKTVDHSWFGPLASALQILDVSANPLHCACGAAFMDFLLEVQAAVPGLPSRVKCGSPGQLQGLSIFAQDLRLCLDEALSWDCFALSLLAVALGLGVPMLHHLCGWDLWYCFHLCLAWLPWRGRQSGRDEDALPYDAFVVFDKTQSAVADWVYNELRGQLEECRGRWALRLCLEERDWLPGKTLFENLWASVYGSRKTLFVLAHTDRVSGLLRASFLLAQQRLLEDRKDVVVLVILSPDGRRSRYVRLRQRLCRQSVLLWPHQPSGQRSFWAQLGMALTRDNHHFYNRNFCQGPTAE
B2AR ag: activates human beta-2 adrenergic receptor causing internalization | 0.43% of 340,000 active | P07550 | AID 504454 | response, % (concentration not given with the values) | Am2.2-beta2AR cells, FAP receptor internalization, flow cytometry;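 active = response above a set limit, near 3 SD of response in nonfluorescent compounds, cut at about 42% in these data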
NOD2-RIPK2 conf: confirmation of human NOD2-RIPK2 interaction inhibitors. shares compounds with NOD2-RIPK2 inh. CHO cells, NOD2-RIPK2 BLA complementation, CCF4 FRET. inhibition, % at 4.98 µM. 70% of 1,200 active. AID 624370;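 active = mean inhibition across replicates above a set limit taken from the earlier primary screen, cut at about 21% in these data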;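 also: 0% = DMSO-only wells and the high end = clavulanate BLA-blocked wells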
NOD2 BLA counter: counter-screen for NOD2-RIPK2 interaction inhibitors: BLA reporter. shares compounds with NOD2-RIPK2 inh. CHO BLA reporter, CCF4 FRET ratio, counterscreen. inhibition, % at 4.98 µM. 57% of 1,200 active. AID 624371;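 active = mean inhibition above the low-control mean inhibition plus three low-control SD, cut at about 11% in these data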;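 also: 0% = DMSO only wells and 100% = clavulanate high control wells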
Starred values were filed as active, the others as inactive; nt = no result given.

SMILES	A1 inh	NOD2-RIPK2 inh	NTR1 ag	TLR4-MyD88 BLA	TLR9-MyD88 inh	B2AR ag	NOD2-RIPK2 conf	NOD2 BLA counter
O=C(Nc1ccc2c(c1)OCCO2)C(c1ccccc1)n1c(=O)c(-c2cc3ccccc3[nH]2)nc2ccccc21 (stereo not given)	nt	48.2*	nt	nt	nt	nt	40.9*	63.6*
O=C(NCc1ccccc1)C(c1ccc(C(F)(F)F)cc1)n1c(=O)c(-c2ccccc2)nc2ccccc21 (stereo not given)	nt	2.8	nt	nt	nt	nt	nt	nt
Fc1cccc(Nc2c3c(nc4ccccc24)CCC3)c1	0.2	21.5*	6.4	nt	-6.8	-5.8	5.0	-1.5
CCOC(=O)c1ccc(Oc2nc(N(C)C)nc(N(C)C)n2)cc1	1.2	-0.2	1.0	-11.6	-9.5	-15.2	nt	nt
CC(C)(C)C(=O)N1NC(=Nc2ccccc2)SC1(C)C	0.4	-12.1	0.9	nt	-7.5	2.4	nt	nt
O=C(NCc1cc(C(F)(F)F)ccc1Cl)c1cccc2c1C(=O)c1ccc(-c3ccc(OC(F)(F)F)cc3)cc1S2(=O)=O	0.3	nt	-0.4	nt	nt	nt	nt	nt
CCCCCOc1ccc(Br)cc1/C(C)=N/NC1=NCCN1	0.1	22.6*	10.1	5.2	9.4	43.7*	22.3*	-1.9
NC(CCc1ccccc1)c1csc(Nc2nncc3ccccc23)n1 (stereo not given)	nt	24.2*	nt	nt	nt	nt	7.9	7.9
CN(C(=O)c1cccc(NC(=O)Cc2cccc(NC(=O)C3CCN(C(=O)C4CCCCC4)CC3)c2)c1)C1CC1	nt	-0.4	nt	nt	8.9	-4.0	nt	nt
CCCCCNC(=O)C(c1cccc2ccccc12)n1c(=O)c(-c2cc3ccccc3[nH]2)nc2ccccc21 (stereo not given)	nt	41.7*	nt	nt	nt	nt	36.4*	63.7*
COc1ccc(C(C(=O)NCc2ccccc2)n2c(=O)c(-c3cc4ccccc4[nH]3)nc3ccccc32)cc1 (stereo not given)	nt	43.5*	nt	nt	nt	nt	39.9*	63.8*
Cc1cccc(NC(=O)CNC(=O)c2ccc3c(c2)OCO3)n1	-0.2	37.6*	0.2	nt	-0.7	-7.9	-6.4	2.1
CCN(CC)c1ccc(C(=C2C=CC(=[N+](CC)CC)C=C2)c2ccc(N(CC)CC)cc2)cc1	nt	41.0*	nt	nt	18.1	82.1*	49.3*	-7.4
COc1ccccc1C(C)NC(=O)CN(C)CC(=O)Nc1c(C)cccc1C (stereo not given)	0.1	-4.2	0.5	nt	-1.4	-2.7	nt	nt
O=C(COc1cc2oc(=O)c3c(c2cc1Cl)CCC3)NCCCN1CCCC1=O	0.6	9.2	-1.6	nt	-3.2	-2.9	nt	nt
CCOC(=O)c1nc2ccccc2c(C)c1C	0.2	0.8	-0.6	nt	0.3	2.6	nt	nt
COc1ccc(Br)cc1/C(C)=N/NC1=NCCN1	-0.1	-1.2	0.4	6.1	-4.5	1.2	nt	nt
Cc1nnc(SCC(=O)N2CCN(S(=O)(=O)c3ccc(Cl)cc3)CC2)n(N)c1=O	0.9	-11.0	-0.4	2.5	-9.5	3.1	nt	nt
C=CCOCC(O)Cn1c(N2CCCC2)nc2c1c(=O)[nH]c(=O)n2C (stereo not given)	1.7	-3.8	-0.8	nt	-1.3	0.7	nt	nt
O=C(c1ccccc1)c1sc(Nc2ccc3c(c2)OCO3)nc1-c1ccccc1	nt	21.3*	nt	nt	nt	nt	20.3	25.5*
COC(=O)CCS(=O)(=O)c1nc(-c2ccccc2)cc(C(F)(F)F)n1	1.1	44.4*	23.0	14.8	19.3	97.0*	59.3*	13.3*
O=C(NCc1ccccc1)C(c1ccccc1F)n1c(=O)c(-c2cc3ccccc3[nH]2)nc2ccccc21 (stereo not given)	nt	53.2*	nt	nt	nt	nt	48.1*	69.7*
COC(=O)CC1COc2ccccc2N1C(=O)c1cc(OC)c(OC)c(OC)c1 (stereo not given)	-0.5	-9.3	0.0	nt	0.3	3.6	nt	nt
O=C(Nc1cc(Br)ccc1O)C1CC(c2c(F)cccc2Cl)=NO1 (stereo not given)	0.7	21.7*	0.6	nt	1.9	6.2	0.1	-3.1
CC1CCN(Cc2cc(=O)oc3cc(O)c(Cl)cc23)CC1	2.0	31.1*	0.6	nt	6.7	6.6	32.5*	49.5*
SMILES	A1 inh	NOD2-RIPK2 inh	NTR1 ag	TLR4-MyD88 BLA	TLR9-MyD88 inh	B2AR ag	NOD2-RIPK2 conf	NOD2 BLA counter
Cc1ccc(S(=O)(=O)CC(=O)N(CCCN2CCOCC2)c2nc3c(F)cccc3s2)cc1	-0.3	-1.0	0.7	nt	0.6	5.6	nt	nt
Cc1nn(-c2ccccc2)c2c1P(=O)(O)/C(=C1\N(C)c3ccccc3C1(C)C)C=N2	1.0	24.4*	0.2	16.9	7.5	8.3	16.1	18.8*
O=S(=O)(Nc1ccc(C(O)(C(F)(F)F)C(F)(F)F)cc1)c1ccc(Cl)c2nonc12	nt	28.8*	nt	nt	nt	nt	31.9*	4.5
COc1ccc(NC(=O)C(c2ccccc2)n2c(=O)c(-c3cc4ccccc4[nH]3)nc3ccccc32)cc1 (stereo not given)	nt	46.8*	nt	nt	nt	nt	42.3*	65.2*
COc1ccccc1N1C(=O)CC(N2CCN(c3ccc([N+](=O)[O-])cc3)CC2)C1=O (stereo not given)	-0.9	21.9*	0.2	nt	-4.3	4.3	1.1	-3.3
N#Cc1c(NC(=S)NC(=O)c2ccccc2)sc2c1CCC2	0.8	-2.6	4.3	-12.1	-0.3	-7.4	nt	nt
CCOC(=O)c1c(C)n(C)c2ccc(OCC(O)CN3CCCCCC3)cc12 (stereo not given)	0.1	4.8	1.8	-10.4	4.8	2.8	nt	nt
Cc1ccccc1OCC(=O)N/N=C/c1cn(Cc2ccccc2)c2ccccc12	0.3	3.2	5.4	11.1	-2.2	9.4	nt	nt
CC(C)C(=O)N1CCN(c2ccc(NC(=O)c3ccc([N+](=O)[O-])o3)cc2Cl)CC1	nt	26.4*	nt	16.8	5.7	38.2	23.1*	7.6
Cc1ccccc1NC(=S)NCc1ccc2c(c1)OCO2	0.2	38.8*	-1.3	10.3	7.9	-14.0	-1.8	-3.3
Cc1cccc(-n2c(N)c(-c3nc4ccccc4n3C)c3nc4ccccc4nc32)c1	-0.1	14.3	-0.2	21.1	17.9	8.7	nt	nt
CC(=O)C1=C(C)OC(N)=C(C#N)C1c1cc([N+](=O)[O-])ccc1Cl (stereo not given)	1.3	3.2	1.2	nt	2.4	-0.9	nt	nt
COc1ccc(-c2csc(-c3cc4ccccc4oc3=N)n2)cc1	0.0	31.1*	2.2	11.9	18.8	-11.1	16.1	22.7*

Compound activity deposited in PubChem by several laboratories.
